# From PubChem
# A selection: hits, their analogues and other compounds. The true share with any hit is near 7.3%.
# ELG1 genotoxic: qHTS screen for small molecules that induce genotoxicity in human embryonic kidney (HEK293T) cells expressing luciferase-tagged ELG1; Potency, µM (titrated, usually from 46 µM), for the others: at the top dose activity change, positive = activation, actives largely listed as activators; 1.3% of 330,000 active; HEK293T ELG1-luciferase reporter, luminescence, 16 h; AID 504466, 2011; also: % of control where 0% means no effect; nearly all actives have a fitted effect of over 60% in size
#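 After overnight (16 hr) compound treatment at 37 °C, ELG1-luciferase HEK293T cells were lysed with ONE-Glo; luminescence quantified 30 min later at room temperature.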
# NPC1 promoter act: qHTS Assay for NPC1 Promoter Activators. Huh7 NPC1 promoter luciferase reporter, 24 h. Potency, µM (series often up to 9.22 µM), inactives show at the top dose activation, usual class: activators. 2.4% of 320,000 active; also: % of control where 0% means no effect; nearly all actives have a fitted effect of over 60% in size
#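 Luciferase expression driven by the NPC1 promoter was measured in stably transfected Huh7 cells after a 24 h compound incubation, using a luciferase reagent and a luminescence read.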
# SMN2 splice up: qHTS Assay for Enhancers of SMN2 Splice Variant Expression; HEK293 SMN2-luciferase splicing reporter, luminescence, 30-36 h; Potency, µM (doses to about 46.1 µM), for the others: at the highest dose activity change, positive = activation, actives largely listed as activators; 2.8% of 210,000 active; AID 1458, 2008; also: % of control where 0% means no effect; nearly all actives have a fitted effect of over 55% in size
#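 HEK293 cells carry an SMN2 […]–luciferase reporter in which exon 7 inclusion puts luciferase in frame. Cells were plated 10-12 h before compound addition, then incubated 30-36 h at 37C. ONE-Glo luminescence was read; sodium butyrate at 4.5 mM final served as control.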
# FLuc counter: qHTS profiling assay for firefly luciferase inhibitor/activator using purifed enzyme and Km concentrations of substrates (counterscreen for miR-21 project); 6.9% of 360,000 active; AID 588342, 2011; Potency, µM (top dose mostly 57.5 µM), for the others: top-dose activity change, negative = inhibition, usual class: inhibitors; purified FLuc, Km substrates, luminescence inhibition; Luciferin 4-monooxygenase (Photinus pyralis), P08659;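 also: plate controls were vehicle for no effect and reference inhibitor for full effect; nearly all actives have a fitted effect of over 55% in size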
# Target sequence (P08659 whole entry, looked up): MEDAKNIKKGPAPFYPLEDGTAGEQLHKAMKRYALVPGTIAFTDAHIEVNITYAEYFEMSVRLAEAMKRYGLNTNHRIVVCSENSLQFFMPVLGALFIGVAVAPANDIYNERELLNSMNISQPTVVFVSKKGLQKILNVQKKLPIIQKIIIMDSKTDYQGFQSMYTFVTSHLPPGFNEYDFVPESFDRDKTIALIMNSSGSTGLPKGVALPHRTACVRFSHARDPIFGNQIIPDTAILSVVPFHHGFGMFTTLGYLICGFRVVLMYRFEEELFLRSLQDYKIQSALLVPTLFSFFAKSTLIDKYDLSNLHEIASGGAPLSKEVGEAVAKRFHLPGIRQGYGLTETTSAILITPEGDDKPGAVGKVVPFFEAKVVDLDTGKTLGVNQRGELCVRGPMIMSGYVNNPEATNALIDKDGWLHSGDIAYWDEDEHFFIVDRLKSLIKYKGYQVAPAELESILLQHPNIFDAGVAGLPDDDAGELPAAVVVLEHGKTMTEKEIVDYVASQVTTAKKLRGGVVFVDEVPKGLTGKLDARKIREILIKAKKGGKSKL
#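 Purified P. pyralis luciferase (10nM final) with 10uM D-luciferin and 10uM ATP (Km levels) in 50mM Tris acetate pH 7.5, 10mM Mg acetate, 0.01% Tween-20, 0.05% BSA; qHTS 6-point titration, ~60 µM downward; luminescence read.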
# Rab9 promoter act: qHTS Assay for Rab9 Promoter Activators | Potency, µM (highest dose often 9.22 µM), without a hit: top-dose activation, negative = inhibition, usual class: activators | 2.8% of 320,000 active | Huh7 Rab9 promoter-luciferase reporter, luminescence, 24 h; also: % of control where 0% means no effect; nearly all actives have a fitted effect of over 60% in size
#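 Cells were plated at 1500 per well in reduced-serum medium with 10% FBS and left 2 h. Compound in DMSO was then added for 24 h at 37 °C. Reporter signal was read by luminescence after 10 min with luciferase detection reagent.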
# Luc counter: Counterscreen for Luciferase (Kinase-Glo TM) Inhibition. 0.28% of 200,000 active. Potency, µM (series often up to 38.3 µM), without a hit: at the highest dose activity change, negative = inhibition, most hits filed as inhibitors. AID 1379, 2008. Luciferin 4-monooxygenase (Photuris pensylvanica), Q27757. Kinase-Glo luciferase, ATP luminescence, 8 min; also: % is scaled to controls: 0 for no effect and ±100 for the full control effect; nearly all actives have a fitted effect of over 60% in size
#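 Kinase-Glo luciferase light output from ATP and luciferin was measured with 10 uM ATP, within the enzyme's linear range. Buffer: 50 mM imidazole pH 7.2, 50 mM KCl, 7 mM MgCl2, 0.01% Tween 20, 0.05% BSA; luminescence read after 8 min at ambient temperature.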
# Active calls of the source: *; ? = inconclusive; · = no result shown; [ ] = dose if it differs, or a comment. Calls follow the shape of the dose curve; as a rule, active = well fitted curve in the direction sought with a large enough effect; inconclusive = small, poorly fitted or top-dose-only effect, or another doubt; inactive = no such curve, though single readings can be large; an effect the other way counts as inactive or inconclusive. Potency is read from the fitted curve at half-maximal effect.
SMILES,ELG1 genotoxic,NPC1 promoter act,SMN2 splice up,FLuc counter,Rab9 promoter act,Luc counter
Cc1ccc(N(CC(=O)N/N=C/c2cc(C)n(-c3ccccc3C)c2C)S(C)(=O)=O)cc1,-1%,-5%,1%,17µM*,3%,-2%
COc1ccc(NC(=O)CSc2nc(N)c3cc4c(nc3n2)CCCC4)cc1,13%,19%,22µM*,1.5µM*,?,-18%
CCCc1ccc(-c2cc(N)n[nH]2)cc1,16µM*,?,17%,7.6µM*,?,2%
COc1ccc(NC(=O)Cn2c(=O)oc3cc(S(=O)(=O)N4CCCC4)ccc32)c(OC)c1,1%,-4%,·,-1%,4%,·
O=c1cccccc1NN=C1CCCCC1,17%,12%,·,12µM*,10%,·
COc1cnc(-c2ccccn2)nc1N(C)c1ccccc1,21%,0%,·,11µM*,1%[1.84 µM],·
C/C(=N\Nc1ccc(F)cc1F)c1ccc(F)cc1,6%,-3%,3%,?,2%,2%
Cc1ccc(-n2cc(CNCCn3nc(C)cc3C)c(-c3ccc(F)cc3)n2)cc1,-6%,-7%,·,27µM*,-12%,-1%
Cc1cccc(-n2c(C)cc(C=C3C(=O)c4ccccc4C3=O)c2C)c1,?,?,-21%,0.85µM*,?,-12%
O=C(Nc1ccc2ccccc2c1)c1onc2c1CCCC2,?,0.4µM*,8.9µM*,0.95µM*,0.56µM*,-8%
CCc1ccc2oc(C(=O)Nc3nonc3C)c(C)c2c1,3.3µM*,0.32µM*,·,2.1µM*,0.63µM*,·
O=[N+]([O-])c1cc(/C=N\Nc2ccccn2)ccc1Cl,-3%,-1%,·,?,12%,·
COCCn1c(C)cc(C2=NNC(=Nc3ccc(Cl)cc3Cl)SC2)c1C,-1%,1%,-31%,?,3%,-7%
Cc1ccc(C(=O)COC(=O)c2ccc(O)cc2)cc1,?,?,·,11µM*,3.2µM*,-4%
Cc1cccc(NC(=O)c2ccc3c(c2)OCCO3)n1,?,1.4µM*,·,9.5µM*,1.3µM*,·
OC(COc1ccc(OCc2ccccc2)cc1)CN1CCCCC1 (stereo not drawn),16µM*,30%,28%,?,?,2%
CCOC(=O)c1c(C)nc2c(C#N)cnn2c1C,3%,-4%,3%,4%,2%,1%
Cc1ccc(C)c(OCCCCn2cnc3ccccc3c2=O)c1,-5%,-1%,·,-12%,-3%,·
O=C(CN(C(=O)CCNC(=O)c1ccco1)c1ccccc1)NC1CCCC1,-2%,1%,-13%,1%,1%,-2%
COc1ccc(/C=N/NC(=O)c2cccnc2)cc1CN1CCc2ccccc2C1,-10%,-2%,·,1%,-2%,·
COc1ccc(-n2c(C)cc(/C=C3\SC(=S)NC3=O)c2C)cc1,4%,?,·,5.4µM*,?,-2%
COc1ccccc1NC(CC(=O)c1ccccc1)C(=O)OCC(=O)c1ccc(C)c(C)c1 (stereo not drawn),2.1µM*,16%,8.9µM*,3µM*,19%,2%
CC(C)C1N=C(c2ccc3c(c2)OCO3)CC(c2ccccc2O)N1 (stereo not drawn),18%,?,-1%,11µM*,?,-10%
Cc1cccc(/C=N/NC(=O)c2cccc(Cl)c2)n1,9%,-1%,·,?,2%,·
CCOc1ccc(NC(=O)CN2CCN(CC(=O)Nc3ccc4c(c3)OCCO4)CC2)cc1,1%,2%,7%,2%,-4%,2%
SMILES,ELG1 genotoxic,NPC1 promoter act,SMN2 splice up,FLuc counter,Rab9 promoter act,Luc counter
COCCCNC(=O)c1ccccc1-c1cc(C)no1,-1%,1%,·,1%,-3%,·
CC(=O)Nc1ccc(/C=N/NC(=O)c2cc3cc(C)ccc3nc2C)cc1,?,11%,-22%,6µM*,17%,9%
COc1cc(/C=N/Nc2ccccn2)ccc1O,9.2µM*,4%,·,6µM*,?,·
c1ccc(CCNc2nc(-c3cccnc3)cs2)cc1,?,?,?,15µM*,?,1%
Cc1ccc(CNc2ncnc3c2cnn3-c2ccc(Cl)cc2)cc1,·,·,·,-7%,·,·
Cc1csc(NC(=O)CSc2nnc(-c3ccncc3)o2)n1,5%,25%,3.2µM*,-2%,?,-1%
COc1ccc2occ(C(=O)c3cccs3)c2c1,6.5µM*,?,-12%,6µM*,?,-10%
CCCn1c(C)cc(C(=O)COC(=O)c2cc(S(=O)(=O)NCC(C)C)c(Cl)cc2Cl)c1C,8%,1%,?,9.5µM*,-6%,-3%
c1coc(-c2nnc(-c3cccs3)o2)c1,?,?,11µM*,?,?,-6%
C/C(=N\N1C(=O)c2ccccc2C1=O)c1cccc([N+](=O)[O-])c1,0%,-1%,13%,17µM*,1%,-1%
O=C1NN(c2ccccc2)C(=O)/C1=C\c1coc2ccc(O)cc2c1=O,2%,-6%,·,?,-3%,·
Cc1ccc(N2C(=O)C(CC(=O)Nc3cccc(F)c3)N(C3CC3)C2=O)cc1 (stereo not drawn),6%,1%,16%,-4%,-1%,-2%
COc1ccccc1CNC(=O)CCC(=O)N1CC2CCCN2c2ccccc21 (stereo not drawn),·,·,·,3%,·,·
O=C(c1ccccc1-n1cccc1)N1N=C(C(F)F)CC1(O)C(F)F (stereo not drawn),-5%,-1%,6%,1%,-1%,-1%
O=C(N/N=C/c1ccncc1)c1ccc(NC(=O)c2ccc(Cl)cc2)cc1,?,6%,11%,2%,-1%,1%
COc1ccc(-c2cc3c(=O)n(CC(=O)NCc4ccc(Cl)cc4)ncn3n2)cc1,?,11%,·,6%,29%,·
Cc1ccc(-n2cc(CNCC3CC(=O)N(C4CC4)C3)c(-c3cccc(C)c3)n2)cc1 (stereo not drawn),-4%,-5%,·,21µM*,9%,·
O=C(NC1CCCC1)c1ccc(COCC(F)(F)C(F)F)o1,·,·,-6%,3%,·,-2%
CN(Cc1ccccc1)S(=O)(=O)c1ccc(Cl)c(C(=O)N2CCC2)c1,0%,2%,·,7%,-4%,·
CCc1cc(-c2[nH]ncc2-c2ccc3c(c2)OCO3)c(O)cc1O,-22%,8%,-53%,?,0%,-2%
Cc1ccccc1NC(=O)N1c2ccccc2CC1C (stereo not drawn),2%,1%,20%,?,-9%,3%
O=C(OCC(=O)N1CCN(c2cccc(Cl)c2)CC1)c1ccco1,0%,0%,·,-4%,0%,·
